PubChem BioAssay (NCI)
The panel holds about 79,000 compounds, 15% with a hit somewhere; the sample as a whole holds those more often. Activity calls are given as the source filed them. No stated cut-off is given here; in the data, active means growth inhibition above about 70%; inactive means the rest.

assay: NCI Yeast Anticancer Drug Screen. Data for the mlh1 rad18 strain (AID 175); conditions: S. cerevisiae mlh1 rad18 strain growth inhibition; at 50.0 µM; stronger effect = higher value
Procedure: Growth inhibition of yeast strains with defined genetic alterations is measured as a screen for potential anti-cancer activity. Selected strains with alterations in DNA damage repair or cell cycle control were exposed to compounds and growth inhibition was measured relative to vehicle treated controls. The strain used in this assay is mlh1 rad18

Row | Structure (SMILES) | growth inhibition
1 | COc1cc(/C=C2\CN(C)C(=O)C2=O)ccc1O | -12.2% (inactive)
2 | O[C@H]1[C@H](O)[C@@H](Cn2nnc(-c3ccccc3)c2-c2ccccc2)OCO[C@@H]1Cn1nnc(-c2ccccc2)c1-c1ccccc1 | 29.1% (inactive)
3 | CC(=O)c1cccc(OCc2ccccc2)c1 | 8.4% (inactive)
4 | COc1ccc(/C=c2\[nH]c3nc(=O)c(N4CCOCC4)c(N)n3c2=O)cc1 | -10.2% (inactive)
5 | COc1c(OC)c(OC)c2c(c1OC)c(=O)c1ccccc1n2C | -42.2% (inactive)
6 | OC(c1ccc(F)cc1)(c1cccs1)C1CC1 (stereo not given) | -20.2% (inactive)
7 | O=C1OC(c2ccc(Cl)cc2)=N/C1=C\c1ccccc1 | -6.65% (inactive)
8 | N#C/C(=C\c1ccc(-c2ccccc2)cc1)C(N)=O | 27.6% (inactive)
9 | CCOC(=O)NC(C)(C)CN(C(=O)OCC)C(C)(C)CO | 8.05% (inactive)
10 | O=C1c2ccccc2-c2c1c1ccccc1c(=O)n2-c1cccnc1 | -9.05% (inactive)
11 | C=C1C(=O)O[C@H]2C[C@@]3(C)[C@H](O)CCC(=C)[C@@H]3[C@@H](OC(C)=O)[C@H]12 | -29.4% (inactive)
12 | NC(=O)CC1OC(=O)Cc2cc3c(c(O)c21)C(=O)c1c(O)cccc1C3=O (stereo not given) | -28.6% (inactive)
13 | CC(=Nc1ccncc1)C(C)=Nc1ccncc1 | 88.7% (active)
14 | COc1cc(OC)cc(C(=O)Cl)c1 | -16.1% (inactive)
15 | CCCCCCSC[C@H](OC(C)=O)[C@@H](OC(C)=O)[C@@H](OC(C)=O)[C@@H](COC(C)=O)OC(C)=O | -5.35% (inactive)
16 | CCCCCCCCCCCCCCCC(C)(C)O | 5.1% (inactive)
17 | Cc1cc(S(=O)(=O)O)c(NC(=O)c2oc3cc(O)ccc3c(=O)c2C)cc1Cl | 3.95% (inactive)
18 | Cc1ccc2oc(C)[n+](CCC(=O)O)c2c1 | 42% (inactive)
19 | N#[N+]c1c(O)cc(S(=O)(=O)O)c2ccccc12 | -10.4% (inactive)
20 | COc1ccc(C2c3cc4c(c(OC)c3CC3OCC(=O)C32)OCO4)cc1OC (stereo not given) | -4.3% (inactive)

Row | Structure (SMILES) | growth inhibition
21 | COc1ccc2ccccc2c1/C=N/N1CCCCC1 | 1.05% (inactive)
22 | N=C1N=C(N)CS1 | 3.85% (inactive)
23 | Cc1ccc(S(=O)(=O)NCN2C(=O)c3ccccc3C2=O)cc1 | 1.55% (inactive)
24 | CCC(=O)C(CC)c1cccc(OC)c1 (stereo not given) | 21.4% (inactive)
25 | O=C(Cc1nc2ccc(C(=O)c3ccccc3)cc2[nH]c1=O)C(=O)Nc1ccccc1[N+](=O)[O-] | 12.3% (inactive)
26 | COc1ccc(CNc2ccccn2)cc1 | 40.2% (inactive)
27 | C=C1C(=O)OC2CC(C)C3(O)CCC(=O)C3(C)CC12 (stereo not given) | -33.5% (inactive)
28 | O=C1c2ccccc2C(=O)N1/N=C/c1ccc2c(c1)OCO2 | 18.4% (inactive)
29 | C/C(=C\COc1cc(O)c2c(c1)C(=O)c1cc(C)cc(O)c1C2=O)CCC1OC1(C)C (stereo not given) | -53.7% (inactive)
30 | NC1N=C(c2ccc(Cl)cc2)C2=C(N1)c1ccccc1CC2 (stereo not given) | -50.7% (inactive)
31 | Cc1ccc(Cl)cc1NCN1C(=O)c2ccccc2C1=O | 11.1% (inactive)
32 | COC(=O)C(C(=O)C(=O)NC1Nc2ccc(C)cc2S1)c1nc2ccc(Cl)cc2[nH]c1=O (stereo not given) | 28.9% (inactive)
33 | CCC(C)NCCNCCNC(C)CC (stereo not given) | 0.8% (inactive)
34 | CC(C)=CC(O)C/C(C)=C/CC/C(C)=C/CCC1(C)C(CCCO)/C(=C(/C)C=O)CCC1(C)O (stereo not given) | -52.9% (inactive)
35 | CC1(O)CC2CC1C(C(=O)O)C2C(=O)O (stereo not given) | -15.1% (inactive)
36 | c1coc(-c2nc(N=C3N=c4ccccc4=N3)[nH]c2-c2ccco2)c1 | 4% (inactive)
37 | C=CC1=C(C)C2=NC1=CC1=NC(=C(CC)/C1=C\O)C=C1N=C3C(=C1C)C(=O)[C@H](C(=O)OC)C3=C1NC(=C2)[C@@H](C)[C@@H]1CCC(=O)O | -15.9% (inactive)
38 | Cc1ccc(OCC2OC(n3cnc4nc(N)nc(Cl)c43)CC2Oc2ccc(C)cc2)cc1 (stereo not given) | 2.6% (inactive)
39 | CCN(CC)CCN(C)CC(=O)Nc1ccccc1C | 38.4% (inactive)
40 | COc1ccc(-c2cc(=O)c3c(O)cc(C)cc3o2)cc1OC | -21.6% (inactive)
